Rows were chosen to be rich in hits. Some 6% of all compounds tested hit in one or more screens of this group.
DRD3 antagonist: blocks the human D3 dopamine receptor. P35462. D3R cells, DiscoveRx beta-arrestin luminescence, antagonist mode; stronger effect = lower value. max response, negative = inhibition, %. 2.5% of 360,000 active. AID 652054; in the data active = max response below about -50%; inconclusive = no clear call, values can overlap the other calls
Target sequence (P35462 whole entry, looked up): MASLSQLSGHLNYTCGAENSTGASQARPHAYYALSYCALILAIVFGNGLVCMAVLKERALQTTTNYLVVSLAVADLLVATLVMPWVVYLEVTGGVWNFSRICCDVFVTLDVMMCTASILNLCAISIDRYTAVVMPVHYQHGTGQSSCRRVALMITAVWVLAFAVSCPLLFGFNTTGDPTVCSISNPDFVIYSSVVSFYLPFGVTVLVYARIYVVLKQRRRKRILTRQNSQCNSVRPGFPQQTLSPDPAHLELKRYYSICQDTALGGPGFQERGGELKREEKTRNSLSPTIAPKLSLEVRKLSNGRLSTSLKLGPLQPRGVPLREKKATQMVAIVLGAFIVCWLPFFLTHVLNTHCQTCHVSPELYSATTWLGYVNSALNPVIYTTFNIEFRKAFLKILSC
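Cells plated overnight at 1500 cells/well, then exposed to library compounds with dopamine controls for 90 minutes at 37 degrees C. DiscoveRx reagent added for 30–60 minutes at room temperature; luminescence read, quantitative HTS format.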
D1 antag: human D1 dopamine receptor antagonism. 3.2% of 360,000 active. activity change, negative = inhibition, % at 10 µM. AID 504652. P21728. HEK293 TREx D1 cells, calcium flux, dopamine EC80; stronger effect = lower value; in the data active = activity change below about -30%
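Tetracycline-induced HEK293 Trex D1 cells, force-coupled to calcium, dye-loaded; compounds added and read 180 s, then EC80 dopamine added and calcium flux tracked kinetically another 180 s.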
D1 ag: human D1 receptor agonism | P21728 | activation, % at 2 µM | HEK293 T-REx D1 cells, calcium flux, agonist mode | 1% of 360,000 active; in the data active = activation above about 30%
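Agonism was scored from calcium flux recorded over 180 s (1 read/s) after pintool compound addition, following a 10-cycle baseline. Cells were inducible force-coupled HEK293 TREx D1, plated overnight at 30 C and loaded with no-wash calcium dye.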
D1 potentiator: potentiators of human D1 dopamine receptor; AID 504651; P21728; 0.036% of 360,000 active; potentiation, % at 10 µM; HEK293 TREx D1 cells, calcium flux, dopamine EC20 potentiation; in the data active = potentiation above about 30%
D3 ag: D3 dopamine receptor (human) agonism; AID 652048; max activation, %; D3R DiscoveRx beta-arrestin cells, luminescence, 90 min; 0.58% of 410,000 active; P35462; in the data active = max activation above about 30%
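Cells at 1500/well, incubated overnight, then treated with pinned compounds (dopamine as control) for 90 min at 37 degrees C. DiscoveRx reagent added for 30 - 60 minutes at room temperature; luminescence read.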
Large screens that a line does not name were inactive.

CC(NCc1ccc(-c2ccccc2)cc1)C(O)c1ccccc1 (centres undefined)	D1 ag 200
CC1CCCN(C(=O)CN2CCC(c3nc4ccc(Cl)cc4[nH]3)CC2)C1 (centres undefined)	none
Cc1cccc(CN2CCN(Cc3ccco3)CC2)c1	none
Cc1ccc(-c2noc(CCC(=O)NCCCN3CCN(c4ccc(F)cc4)CC3)n2)cc1	D1 antag -83
CC1CCN(C(=O)c2[nH]cnc2C(=O)Nc2ccc(Cl)cc2)CC1	D3 ag 45 (no result: D1 antag)
COC(=O)c1ccc(S(=O)(=O)N(Cc2ccccc2)Cc2ccccc2)n1C	D1 antag -40.4
CCc1ccc(CSc2nc(-c3ccccc3OC)nc3c2Cc2c(CO)cnc(C)c2O3)cc1	none (no result: DRD3 antagonist)
CC(=O)OC(COc1ccccc1)Cn1cnc2cc(C)c(C)cc21 (centres undefined)	DRD3 antagonist -58.6
COc1ccccc1C(=O)NNC(=S)NC(=O)c1sc2ccccc2c1Cl	D1 ag 213
CCOc1ccc(NC(=O)CSc2nc3ccsc3c(=O)n2C(C)CC)cc1 (centres undefined)	none (no result: DRD3 antagonist)
O=C(Nc1ccc(Cl)c(C(F)(F)F)c1)c1cc2nc(-c3ccc4c(c3)OCO4)cc(C(F)(F)F)n2n1	none (no result: DRD3 antagonist)
COc1cc(N)c(Cl)cc1C(=O)N[C@@H]1CCN(CCCOc2ccc(F)cc2)C[C@@H]1OC	D1 antag -58.5 (no result: DRD3 antagonist, D3 ag)
O=C(CCSCc1cnn(-c2ccccc2)c1-n1cccc1)NCc1ccc(Cl)cc1	D1 antag -51.7 (no result: DRD3 antagonist)
O=C(Nc1cccc(Cl)c1Cl)c1cc(S(=O)(=O)N2CCC3(CC2)OCCO3)ccc1F	none (no result: DRD3 antagonist)
CCn1c(-c2c(Cl)c(C)nn2C)n[nH]c1=S	DRD3 antagonist inconclusive, D1 ag 39.5
CC1CCC2(CC1)NC(=O)N(CC(=O)NCCc1ccc(F)cc1)C2=O (centres undefined)	none
COc1ccc(C(=O)Nc2nnc(S(=O)(=O)N(C)c3ccc(C)cc3)s2)cc1	none (no result: DRD3 antagonist)
O=C(CCN1CCc2ccccc2C1)Nc1cccc(F)c1	DRD3 antagonist -66
O=C1c2cccc3c(O)ccc(c23)C(=O)N1Cc1ccccc1	D1 ag 366
O=C(Nc1ccccc1F)c1ccc(O)c2ncccc12	none (no result: DRD3 antagonist, D3 ag)
Cc1ccc(/C=c2/sc3nnc(-c4ccccc4Cl)n3c2=O)o1	none
CCOc1ccc(CCNC(=O)c2ccc3c(c2)nc2n3CCOC2)cc1OCC	none (no result: DRD3 antagonist)
O=C(/C=C/c1ccc(Br)cc1)c1ccc(NC2=NCCCS2)cc1	DRD3 antagonist -55
COCCn1c(-c2ccc(OC)cc2)cnc1SCC(=O)Nc1cc(C)on1	DRD3 antagonist -70.3
CCc1ccc(/C(C)=N/NC(=O)c2ccccn2)cc1	none
COc1cc(C(=O)CC2(O)C(=O)N(Cc3ccccc3Cl)c3ccccc32)cc(OC)c1OC (centres undefined)	none (no result: DRD3 antagonist)
CC(C)OC(=O)Nc1ccc(Oc2c(F)c(F)c(F)c(F)c2F)cc1	none
CCCc1noc(-c2ccc(NCc3ccc(C)cc3)c([N+](=O)[O-])c2)n1	none (no result: DRD3 antagonist)
N#CCCCSc1nnnn1-c1cccc(Cl)c1	D1 antag -37
Cc1c(NC(=O)c2ccc(-c3cccc([N+](=O)[O-])c3)o2)cccc1-c1nc2cc(Cl)ccc2o1	none (no result: DRD3 antagonist)
Cc1ccc(OCC(=O)Nc2c(Cl)ccc3nsnc23)cc1C	none (no result: DRD3 antagonist)
O=C(NCCc1ccc(Cl)cc1)c1ccc(CS(=O)Cc2cccc(Cl)c2)o1 (centres undefined)	none (no result: DRD3 antagonist)
COc1ccc(NS(=O)(=O)c2ccc(O)c(C(=O)OCC(=O)NC(C)C3CC4CCC3C4)c2)cc1 (centres undefined)	none
Cc1ccc(/C=C/C(=O)c2c(C)nc3ccccn23)cc1	D1 antag -71.5
Cc1ccc2nsnc2c1NC(=O)CCc1ccccc1	none
CN1CCN(c2ccc(NC(=O)c3ccc(C#N)cc3F)cc2Cl)CC1	DRD3 antagonist -56.9
c1ccc(N2CCN(Cc3ccsc3)CC2)nc1	DRD3 antagonist inconclusive, D3 ag 53.1
Cc1ccc(C)c(S(=O)(=O)Nc2ccc(C(=O)NCC(c3ccco3)N(C)C)cc2)c1 (centres undefined)	DRD3 antagonist -53
COc1cc(OC)c(NC(=O)c2noc3c2CSc2ccccc2-3)cc1Cl	D3 ag 34 (no result: DRD3 antagonist)
CCN(CC)CCCNC(=O)c1ccc2c(c1)NC(=O)C(CS(=O)(=O)Cc1cccc(Br)c1)N2 (centres undefined)	none (no result: DRD3 antagonist)
CSc1ccc(Cl)c(C(=O)OCC(=O)N(C)CCC#N)c1	none
O=C(Cc1ccccc1)Nc1ccc(N2CCCC2)cc1	none
CCCCCCCCNS(=O)(=O)CCNCc1ccccc1	none (no result: D1 antag, D1 ag, D1 potentiator)
FC(F)(F)c1ccc(C2=Nc3ccccc3NC(c3cccs3)=N2)cc1	none (no result: DRD3 antagonist)
CCOC(=O)c1c(S(=O)(=O)N2CCN(c3cc(Cl)ccc3C)CC2)c(C)n(C)c1C	none (no result: DRD3 antagonist)
Cc1ccc(NC(=O)CSCc2cnn(-c3ccccc3)c2-n2cccc2)c(Cl)c1	D3 ag 70.3 (no result: DRD3 antagonist)
COc1ccccc1N1CCN(CCCCN2C(=O)C3CCCCN3C2=O)CC1 (centres undefined)	DRD3 antagonist -77
CN1CCN(C(=O)CSc2nnc(COc3ccc(Cl)cc3)o2)CC1	D1 antag -37 (no result: D1 potentiator)
O=C(NNc1c2ccccc2nc2ccccc12)c1ccc(O)cc1	DRD3 antagonist -64.2
CCN1C=C(Cc2ccccc2C)C2=C(C1)C(c1ccccc1C)C(C#N)=C(N)O2 (centres undefined)	none
COc1ccc(O)c(/C=C2/SC(=S)N(Cc3ccccc3)C2=O)c1	D1 ag 40.3
COc1ccccc1CNC(=O)[C@H](C)NC(=O)C1CCN(C(=O)[C@@H](N)C(C)C)CC1	D3 ag 38
Cc1cccc(NC(=O)CSc2nc3[nH]c(=O)cc(O)c3s2)c1	D1 antag -32
Cc1cccc(CSc2nnc(-c3cccs3)n2Cc2ccco2)c1	D1 antag -36
COc1ccc(Cn2c(CCC(=O)Nc3cc(OC)c(OC)c(OC)c3)nc3cccnc32)cc1	D1 antag -47.2 (no result: DRD3 antagonist)
COc1ccc(OC)c(-n2c(SCC(N)=O)nnc2-c2c[nH]c3ccccc23)c1	none (no result: D1 potentiator)
COc1cc(NC(=O)c2ccco2)c(OC)cc1NC(=O)CSc1ncc(-c2ccc(F)cc2)[nH]1	D3 ag 31.4
O=C(C1CCCN(S(=O)(=O)c2cccc3nsnc23)C1)N1CCN(c2cccc(Cl)c2)CC1 (centres undefined)	D3 ag 32.2 (no result: DRD3 antagonist)
O=[N+]([O-])c1ccccc1/C=C/CN1CCCCC1	DRD3 antagonist -71
C#Cc1ccc([C@H]2C=C(C(=O)OCC=C)O[C@@H](OCC)[C@@H]2CCCO)cc1	D3 ag 62
COc1ccc(S(=O)(=O)N2CCCCC2)cc1NC(=O)CSc1nnc(C2CC2)n1C	none
O=C1CCC(=O)c2ccc3c4c(ccc1c24)CC3	none (no result: D1 antag, D1 ag, D1 potentiator)

Assay outcomes (PubChem)
